Test results published in the supplement of paper PMC10037445.
± gives the standard deviation of the averaged measurements. In all, about 2,900 compounds were measured (“NF-kB SEAP reporter activity, fold change vs agonist alone”: median about 0.99, highest 2% from about 2.6 on). The sample holds the highest values, similar compounds and a random draw of the others, so the mix is not that of the screen.

Legend:
RAW-Dual [1] = assay: NF-kB SEAP reporter activity, fold change vs agonist alone; cytotoxicity flag (confluency mask): not cytotoxic; higher = enhanced NF-kB activity
How it was run: (§1)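 RAW-Dual macrophages (50,000 cells/well in DMEM, 384-well plates) received 50 nL of library stock by pin tool, then a PRR agonist 1 h later, and were kept at 37 °C, 5% CO2. After 20 hours, supernatant was read for IRF by QuantiLuc luminescence and for NF-κB by QuantiBlue absorbance at 620 nm. Reporter activity is fold change over agonist-alone wells. Cytotoxic wells had IncuCyte confluency below 70% of agonist controls in both mask sets.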

RAW-Dual [2] = assay: NF-kB SEAP reporter activity, fold change vs agonist alone; higher = enhanced NF-kB activity
How it was run: as §1

RAW-Dual [3] = assay: NF-kB SEAP reporter activity, fold change vs agonist alone; cytotoxicity flag (confluency mask): cytotoxic (confluency <70% of control); higher = enhanced NF-kB activity
How it was run: as §1

[4] = agonist: ODN 1826 (TLR9) 0.5 ug/mL
[5] = agonist: Pam2CSK4 (TLR2/6) 0.1 ug/mL
[6] = agonist: Pam3CSK4 (TLR2/1) 0.1 ug/mL
[7] = library stock concentration (final ~1000-fold dilution): 10 mM, cytotoxicity flag (confluency mask): not cytotoxic, agonist: Imiquimod (TLR7) […]
[8] = library stock concentration (final ~1000-fold dilution): 10 mM, cytotoxicity flag (confluency mask): not cytotoxic, agonist: MPLA (TLR4) […]
[9] = library stock concentration (final ~1000-fold dilution): 10 mM, cytotoxicity flag (confluency mask): cytotoxic (confluency <70% of control), agonist: Imiquimod (TLR7) […]
[10] = library stock concentration (final ~1000-fold dilution): 10 mM, cytotoxicity flag (confluency mask): cytotoxic (confluency <70% of control), agonist: MPLA (TLR4) […]

SMILES: O=c1cc(-c2cccc3c2Sc2ccccc2S3)oc(N2CCOCC2)c1 (library stock concentration (final ~1000-fold dilution): 10 mM)
- NF-kB SEAP reporter activity (RAW-Dual [1]; agonist: LPS (TLR4) 0.1 ug/mL): 2.66
- NF-kB SEAP reporter activity (RAW-Dual [1]; [4]): 0.715
- NF-kB SEAP reporter activity (RAW-Dual [1]; [5]): 0.748
- NF-kB SEAP reporter activity (RAW-Dual [1]; [6]): 0.948

SMILES: CNC(=O)C(Cc1c[nH]c2ccccc12)NC(=O)C(CC(=O)NO)CC(C)C (stereo not given)
- NF-kB SEAP reporter activity (RAW-Dual [2]; [7]): 1.04
- NF-kB SEAP reporter activity (RAW-Dual [2]; [8]): 1.23

SMILES: CNC(=O)C(Cc1c[nH]c2ccccc12)NC(=O)C(CC(=O)NO)CC(C)C (stereo not given) (library stock concentration (final ~1000-fold dilution): 10 mM)
- NF-kB SEAP reporter activity (RAW-Dual [1]; agonist: LPS (TLR4) 0.1 ug/mL): 0.932
- NF-kB SEAP reporter activity (RAW-Dual [1]; [4]): 0.999
- NF-kB SEAP reporter activity (RAW-Dual [1]; [5]): 1.03
- NF-kB SEAP reporter activity (RAW-Dual [1]; [6]): 1.01

SMILES: CN1C2CCCC1CC(NC(=O)c1nn(C)c3ccccc13)C2.Cl (stereo not given) (library stock concentration (final ~1000-fold dilution): 10 mM water)
- NF-kB SEAP reporter activity (RAW-Dual [1]; agonist: LPS (TLR4) 0.1 ug/mL): 1.2
- NF-kB SEAP reporter activity (RAW-Dual [1]; [4]): 1.06
- NF-kB SEAP reporter activity (RAW-Dual [1]; [5]): 1.04
- NF-kB SEAP reporter activity (RAW-Dual [1]; [6]): 1.11

SMILES: CN1C2CCCC1CC(NC(=O)c1nn(C)c3ccccc13)C2.Cl (stereo not given)
- NF-kB SEAP reporter activity (RAW-Dual [2]; library stock concentration (final ~1000-fold dilution): 10 mM water, cytotoxicity flag (confluency mask): not cytotoxic, agonist: Imiquimod (TLR7) […]): 0.874
- NF-kB SEAP reporter activity (RAW-Dual [2]; library stock concentration (final ~1000-fold dilution): 10 mM water, cytotoxicity flag (confluency mask): not cytotoxic, agonist: MPLA (TLR4) […]): 1

SMILES: CC1(C)CCC2(NC(=O)C(C)(F)F)CCC3(C)C(C(=O)C=C4C5(C)C=C(C#N)C(=O)C(C)(C)C5CCC43C)C2C1 (stereo not given) (library stock concentration (final ~1000-fold dilution): 10 mM)
- NF-kB SEAP reporter activity (RAW-Dual [3]; agonist: LPS (TLR4) 0.1 ug/mL): 0.358 ± 0.053
- NF-kB SEAP reporter activity (RAW-Dual [3]; [4]): 0.173 ± 0.0087
- NF-kB SEAP reporter activity (RAW-Dual [3]; [5]): 0.0759 ± 0.018
- NF-kB SEAP reporter activity (RAW-Dual [3]; [6]): 0.163 ± 0.0017

SMILES: CC1(C)CCC2(NC(=O)C(C)(F)F)CCC3(C)C(C(=O)C=C4C5(C)C=C(C#N)C(=O)C(C)(C)C5CCC43C)C2C1 (stereo not given)
- NF-kB SEAP reporter activity (RAW-Dual [2]; [9]): 0.14 ± 0.006
- NF-kB SEAP reporter activity (RAW-Dual [2]; [10]): 0.254 ± 0.0072

SMILES: C=CC(C)(/C=C/c1ccc(O)cc1)CCC=C(C)C (stereo not given) (library stock concentration (final ~1000-fold dilution): 10 mM)
- NF-kB SEAP reporter activity (RAW-Dual [1]; agonist: LPS (TLR4) 0.1 ug/mL): 0.878
- NF-kB SEAP reporter activity (RAW-Dual [1]; [4]): 1.02
- NF-kB SEAP reporter activity (RAW-Dual [1]; [5]): 0.934
- NF-kB SEAP reporter activity (RAW-Dual [1]; [6]): 1.16

SMILES: C=CC(C)(/C=C/c1ccc(O)cc1)CCC=C(C)C (stereo not given)
- NF-kB SEAP reporter activity (RAW-Dual [2]; [7]): 1.1
- NF-kB SEAP reporter activity (RAW-Dual [2]; [8]): 1.12

SMILES: C=CCNC1=C2CC(C)CC(OC)C(O)C(C)/C=C(\C)C(OC(N)=O)C(OC)/C=C\C=C(/C)C(=O)NC(=CC1=O)C2=O (stereo not given) (library stock concentration (final ~1000-fold dilution): 10 mM)
- NF-kB SEAP reporter activity (RAW-Dual [3]; agonist: LPS (TLR4) 0.1 ug/mL): 0.289
- NF-kB SEAP reporter activity (RAW-Dual [3]; [4]): 0.221
- NF-kB SEAP reporter activity (RAW-Dual [3]; [5]): 0.0862
- NF-kB SEAP reporter activity (RAW-Dual [3]; [6]): 0.182

SMILES: C=CCNC1=C2CC(C)CC(OC)C(O)C(C)/C=C(\C)C(OC(N)=O)C(OC)/C=C\C=C(/C)C(=O)NC(=CC1=O)C2=O (stereo not given)
- NF-kB SEAP reporter activity (RAW-Dual [2]; [9]): 0.313
- NF-kB SEAP reporter activity (RAW-Dual [2]; [10]): 0.516

SMILES: COc1ccc2c(c1)c(C1=C(c3c[nH]c4ccccc34)C(=O)NC1=O)cn2CCCN(C)C (library stock concentration (final ~1000-fold dilution): 10 mM)
- NF-kB SEAP reporter activity (RAW-Dual [3]; agonist: LPS (TLR4) 0.1 ug/mL): 1.23
- NF-kB SEAP reporter activity (RAW-Dual [3]; [4]): 0.346
- NF-kB SEAP reporter activity (RAW-Dual [3]; [5]): 1.25
- NF-kB SEAP reporter activity (RAW-Dual [3]; [6]): 1.82

SMILES: COc1ccc2c(c1)c(C1=C(c3c[nH]c4ccccc34)C(=O)NC1=O)cn2CCCN(C)C
- NF-kB SEAP reporter activity (RAW-Dual [2]; [9]): 2.44
- NF-kB SEAP reporter activity (RAW-Dual [2]; [10]): 1.71

SMILES: CN(C)CCCn1cc(C2=C(c3c[nH]c4ccccc34)C(=O)NC2=O)c2ccccc21
- NF-kB SEAP reporter activity (RAW-Dual [2]; [9]): 1.13
- NF-kB SEAP reporter activity (RAW-Dual [2]; [10]): 1.59

SMILES: CN1CCN(c2nc(C3=C(c4c[nH]c5ccccc45)C(=O)NC3=O)c3ccccc3n2)CC1 (library stock concentration (final ~1000-fold dilution): 10 mM)
- NF-kB SEAP reporter activity (RAW-Dual [3]; agonist: LPS (TLR4) 0.1 ug/mL): 2.03
- NF-kB SEAP reporter activity (RAW-Dual [3]; [4]): 1.29
- NF-kB SEAP reporter activity (RAW-Dual [3]; [5]): 1.84
- NF-kB SEAP reporter activity (RAW-Dual [3]; [6]): 3.14

SMILES: CN1CCN(c2nc(C3=C(c4c[nH]c5ccccc45)C(=O)NC3=O)c3ccccc3n2)CC1
- NF-kB SEAP reporter activity (RAW-Dual [2]; [9]): 2.99
- NF-kB SEAP reporter activity (RAW-Dual [2]; [10]): 2.19

SMILES: CN(C)CCCn1cc(C2=C(c3c[nH]c4ccccc34)C(=O)NC2=O)c2ccccc21 (library stock concentration (final ~1000-fold dilution): 10 mM)
- NF-kB SEAP reporter activity (RAW-Dual [3]; agonist: LPS (TLR4) 0.1 ug/mL): 0.346
- NF-kB SEAP reporter activity (RAW-Dual [3]; [4]): 0.491
- NF-kB SEAP reporter activity (RAW-Dual [3]; [5]): 0.833
- NF-kB SEAP reporter activity (RAW-Dual [3]; [6]): 0.564

SMILES: Cc1ncc(NC(=O)c2cccc(C(F)(F)F)c2)cc1-c1cnc(OC2CCOCC2)c(N2CCOCC2)c1
- NF-kB SEAP reporter activity (RAW-Dual [2]; [7]): 0.898
- NF-kB SEAP reporter activity (RAW-Dual [2]; [8]): 1.04

SMILES: Cc1ncc(NC(=O)c2cccc(C(F)(F)F)c2)cc1-c1cnc(OC2CCOCC2)c(N2CCOCC2)c1 (library stock concentration (final ~1000-fold dilution): 10 mM)
- NF-kB SEAP reporter activity (RAW-Dual [1]; agonist: LPS (TLR4) 0.1 ug/mL): 1.31
- NF-kB SEAP reporter activity (RAW-Dual [1]; [4]): 0.938
- NF-kB SEAP reporter activity (RAW-Dual [1]; [5]): 0.495
- NF-kB SEAP reporter activity (RAW-Dual [1]; [6]): 0.711

SMILES: Cc1cc(C)c2c(c1)C(N(Cc1cc(C(F)(F)F)cc(C(F)(F)F)c1)c1nnn(C)n1)CCCN2CC1CCC(C(=O)O)CC1 (stereo not given)
- NF-kB SEAP reporter activity (RAW-Dual [2]; [7]): 0.911
- NF-kB SEAP reporter activity (RAW-Dual [2]; [8]): 1.14

SMILES: Cc1cc(C)c2c(c1)C(N(Cc1cc(C(F)(F)F)cc(C(F)(F)F)c1)c1nnn(C)n1)CCCN2CC1CCC(C(=O)O)CC1 (stereo not given) (library stock concentration (final ~1000-fold dilution): 10 mM)
- NF-kB SEAP reporter activity (RAW-Dual [1]; agonist: LPS (TLR4) 0.1 ug/mL): 0.632
- NF-kB SEAP reporter activity (RAW-Dual [1]; [4]): 0.635
- NF-kB SEAP reporter activity (RAW-Dual [1]; [5]): 0.484
- NF-kB SEAP reporter activity (RAW-Dual [1]; [6]): 0.444

SMILES: CC(C)CC(NC(=O)C(NC(=O)c1cccc(-c2ccccc2)n1)C(C)O)B(O)O (stereo not given)
- NF-kB SEAP reporter activity (RAW-Dual [2]; [7]): 2.29
- NF-kB SEAP reporter activity (RAW-Dual [2]; [8]): 0.997

SMILES: CC(C)CC(NC(=O)C(NC(=O)c1cccc(-c2ccccc2)n1)C(C)O)B(O)O (stereo not given) (library stock concentration (final ~1000-fold dilution): 10 mM)
- NF-kB SEAP reporter activity (RAW-Dual [1]; agonist: LPS (TLR4) 0.1 ug/mL): 0.629
- NF-kB SEAP reporter activity (RAW-Dual [1]; [4]): 1.53
- NF-kB SEAP reporter activity (RAW-Dual [1]; [5]): 0.976
- NF-kB SEAP reporter activity (RAW-Dual [1]; [6]): 0.594
